Screening results from PubChem.
CYP2C19 inhib = inhibitors of human CYP2C19. CYP2C19 Supersomes, luciferin-H EGE luminescence, 30 min. AID 778. inhibition, % at 5 µM. P33261. 96,000 tested, 21% active;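 active = CYP2C19 inhibition above a set limit at 5 µM in the primary screen, cut at about 50% in these data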
CYP2C9 activ = CYP2C9 (human) activation; P11712; recombinant CYP2C9, luciferin-H conversion, luminescence; hits give high values; factor 1 = untreated enzyme, 0 = blocked; activation factor at 5 µM; 96,000 tested, 1.4% active; AID 1024;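 active = activation factor of 2 or more for CYP2C9 at a 5 µM dose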
Target sequence (P11712 whole entry, looked up): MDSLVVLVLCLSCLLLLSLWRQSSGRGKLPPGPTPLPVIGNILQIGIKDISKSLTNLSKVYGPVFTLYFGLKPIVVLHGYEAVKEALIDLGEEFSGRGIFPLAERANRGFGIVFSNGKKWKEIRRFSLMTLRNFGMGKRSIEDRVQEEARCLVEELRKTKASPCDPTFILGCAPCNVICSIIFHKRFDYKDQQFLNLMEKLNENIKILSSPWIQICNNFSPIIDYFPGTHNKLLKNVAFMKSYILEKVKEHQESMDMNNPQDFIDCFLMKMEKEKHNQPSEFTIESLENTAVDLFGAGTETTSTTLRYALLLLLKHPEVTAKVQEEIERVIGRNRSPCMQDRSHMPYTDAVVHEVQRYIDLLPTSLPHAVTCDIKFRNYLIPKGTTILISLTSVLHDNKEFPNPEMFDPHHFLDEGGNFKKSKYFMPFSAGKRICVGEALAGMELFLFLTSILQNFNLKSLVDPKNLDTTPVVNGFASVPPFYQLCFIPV
PLAP act = activates human placental alkaline phosphatase | P05187 | purified PLAP enzyme, luminescent substrate read-out; hits give high values | activation fold at 20 µM | 96,000 tested, 1.2% active | AID 696; in the data active = activation fold above about 2
CYP2C19 act = activators of human cytochrome P450 2C19; P33261; recombinant CYP2C19, luciferin-H EGE luminescence; hits give high values; 0 = fully inhibited enzyme, 1 = untreated enzyme; activation factor at 5 µM; 96,000 tested, under 10 active;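 active = activation factor of at least 2 at 5 µM in the primary screen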
CYP2C9 inhib = human CYP2C9 inhibition; P11712; CYP2C9 Supersomes, luciferin-H conversion, luminescence; inhibition, % at 5 µM; 96,000 tested, 20% active; AID 777;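 active = blocking of liver enzyme CYP2C9 beyond about 50% at 5 µM, limit read from the data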
Hits are given with their value; - = inactive. In the library only some 31% were active in any assay of this set; here they are far more common.

SMILES	CYP2C19 inhib	CYP2C9 activ	PLAP act	CYP2C19 act	CYP2C9 inhib
CCCCCCC1C(C#N)=C(N)OC2=C1C(=O)CCC2 (stereo not drawn)	73	-	-	-	75
COCCN1C(=O)C(CC(=O)Nc2ccc(C(=O)O)cc2)SC1=Nc1ccccc1 (stereo not drawn)	-	-	-	-	-
N#Cc1c(C(F)(F)F)cc(-c2ccco2)nc1SCc1ccncc1	86.7	-	-	-	92.4
Cc1cccc(N(CC(=O)NC2CCCCC2)C(=O)CCC(=O)Nc2ccccn2)c1	-	-	-	-	-
COc1ccc(OC)c2[nH]c(=O)c(CCNC(=O)C(C)C)cc12	-	-	-	-	-
CCCCN(Cc1ccccc1)C(=O)c1cnc2n(c1=O)CCS2	-	-	-	-	-
Cc1cccc(NC(=O)CSc2nnc(-c3ccccc3)n2N)c1C	55	-	-	-	-
O=C(NCc1ccccc1)N1CCC(n2cnc3cc(F)ccc32)CC1	-	-	-	-	-
CCSC(C)CC1C/C(=N/O)c2c(CC)noc2C1 (stereo not drawn)	90.0	-	-	-	93.5
O=C(c1cccn2c(=O)c3ccccc3nc12)N1CCN(Cc2ccc3c(c2)OCO3)CC1	-	-	-	-	75
COCCn1c(=NC(=O)CSC(C)=O)sc2cc(OC)ccc21	-	-	-	-	-
COc1cccc(C2=NOC(C(=O)NCc3cccs3)C2)c1 (stereo not drawn)	54	-	-	-	68
Cc1onc(-c2ccccc2Cl)c1C(=O)N(Cc1nc(-c2ccccc2)no1)C1CCCCC1	95.3	-	-	-	85.8
CCc1nnc(NC(=O)c2ccc(S(=O)(=O)NCC(C)C)cc2)s1	-	-	-	-	-
CCOC(=O)c1cc2sccc2n1CCCN1C(=O)c2ccccc2C1=O	-	-	-	-	69
CCOC(=O)N1CCN(CC(=O)N2c3ccccc3CC2C)CC1 (stereo not drawn)	-	-	-	-	-
CCOc1cc(C)c(Cl)cc1S(=O)(=O)N(CC)CC	53	2	-	-	-
O=C(CCCn1c(=S)[nH]c2ccccc2c1=O)NC1CCCC1	-	-	-	-	-
COc1ccc(-c2nnc(SCC(=O)NC(=O)NCc3ccco3)o2)cc1	52.5	-	-	-	-
COc1ccc2cc(Br)ccc2c1CC(=O)NC1CC(C)(C)NC(C)(C)C1	-	-	-	-	-
COc1ccc(CCNC(=O)CSc2cc(=O)[nH]c(N)n2)cc1OC	-	-	-	-	-
COCCN(CC(=O)Nc1cccc(C)c1)S(=O)(=O)c1ccc(S(=O)(=O)N2CCCC2)cc1	-	-	-	-	61.0
O=C(c1ccc(COc2ccccc2Cl)o1)N1CCN(c2ccccc2)CC1	92	-	-	-	97
CCN(CCCNC(=O)C1CCCN(S(=O)(=O)c2cnc[nH]2)C1)c1ccccc1 (stereo not drawn)	78.1	-	-	-	52.2
Cn1c(CCNC(=O)c2ccc(Cl)c(Cl)c2)nnc1SCc1ccc(Cl)c(Cl)c1	-	-	-	-	-
SMILES	CYP2C19 inhib	CYP2C9 activ	PLAP act	CYP2C19 act	CYP2C9 inhib
COc1ccc(CCNC(=O)CN2CCN(Cc3ccc(F)cc3)C2=O)cc1OC	-	-	-	-	-
NS(=O)(=O)c1ccc(NC(=S)NCc2ccc(Cl)cc2)cc1	-	-	-	-	-
COc1cc2c(cc1OC)C1(Nc3c-2c(Cc2ccccc2)nn3-c2ccccc2)C(=O)Nc2ccccc21 (stereo not drawn)	-	-	-	-	-
CCCNC(=O)c1ccccc1C(=O)NCCC	-	-	-	-	-
CCCCn1cc(SCC(=O)O)c2ccccc21	-	-	-	-	-
CCS(=O)(=O)NCC(c1cccnc1)N1CCN(c2ccc(F)cc2)CC1 (stereo not drawn)	-	-	-	-	-
NC(=O)c1ccc[n+](CC(=O)OCCC23CC4CC(CC(C4)C2)C3)c1	-	-	-	-	-
C=CCn1c(CSCc2ccc(C)cc2)nnc1SCC(=O)NCc1ccccc1	80	-	-	-	79
CCCc1nc(SCC(=O)N2CCCc3ccccc32)c2c(=O)n(C)c(=O)n(C)c2n1	-	-	-	-	94
Fc1cc2ncn(Cc3ccccc3)c2cc1F	-	-	-	-	-
CC(=O)Nc1ccc(NC(=O)CN(C)CCC#N)cc1	-	-	-	-	-
COc1ccc(S(=O)(=O)N2CCN(c3ccccn3)CC2)cc1OC	70	-	-	-	-
c1ccc(-c2oc3ncnc(NCCCn4ccnc4)c3c2-c2ccccc2)cc1	98	-	-	-	99
CCn1cc(C(=O)NCc2ccco2)c(=O)c2cc(S(=O)(=O)N3CCC(C)CC3)ccc21	-	-	-	-	66
Cc1ccc(S(=O)(=O)N/N=C/c2ccc(OCC(=O)Nc3ccccc3Cl)cc2)cc1	-	-	-	-	84
